The list is not random: actives were taken first. Their share in the collection is about 4.8%.
hcDAF-12 act = H. contortus DAF-12 activation, primary screen; HEK293 hcDAF-12 lit1-tk-luc reporter, luminescence; 0% DMSO, 100% Δ7-dafachronic acid; activation, % at 6.8 µM; 1.4% of 370,000 active; AID 652067;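 active = activation above the mean of all tested compounds plus 3 SD, cut at about 5.5% in these data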
DAX1 inh-1 = DAX1 (NR0B1) inhibition, primary screen | 1.1% of 370,000 active | AID 652010 | inhibition, % at 6.8 µM | HEK293T StAR-luciferase reporter, SF-1/DAX-1 repression relief;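 active = inhibition above the mean over all tested compounds plus 3 SD, cut at about 3.6% in these data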;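 also: higher inhibition means more luminescence from relief of DAX-1 repression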
hgDAF-12 ag = activates the H. glycines DAF-12 receptor ligand-binding domain. HEK293 GAL4-hgDAF12 UAS-luciferase reporter, agonist luminescence; normalized to butyrate control. activation, % at 6.8 µM. 1.8% of 370,000 active. AID 687014;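 active = activation above a cutoff set at the mean of all screened compounds plus 3 SD, cut at about 10% in these data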
ssDAF-12 act = activators of S. stercoralis DAF-12 nuclear receptor; AID 652126; activation, % at 6.8 µM; 1% of 370,000 active; HEK293 ssDAF-12/GRIP1 lit1-tk-luc reporter, luminescence; % of 3 µM dafachronic acid response;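 active = activation above the mean over all tested compounds plus 3 SD, cut at about 0.9% in these data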
DAX1 inh-2 = inhibits human nuclear receptor DAX1; HEK293 Gal4-DAX1 luciferase reporter, luminescence; inhibition, % at 6.75 µM; P51843; 0.99% of 340,000 active; AID 504766;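 active = inhibition above the mean over all tested compounds plus 3 SD, cut at about 4.2% in these data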;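 also: inhibition shows as a rise in luminescence from relieved DAX1 repression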
Target sequence (P51843 207-470 limits assumed): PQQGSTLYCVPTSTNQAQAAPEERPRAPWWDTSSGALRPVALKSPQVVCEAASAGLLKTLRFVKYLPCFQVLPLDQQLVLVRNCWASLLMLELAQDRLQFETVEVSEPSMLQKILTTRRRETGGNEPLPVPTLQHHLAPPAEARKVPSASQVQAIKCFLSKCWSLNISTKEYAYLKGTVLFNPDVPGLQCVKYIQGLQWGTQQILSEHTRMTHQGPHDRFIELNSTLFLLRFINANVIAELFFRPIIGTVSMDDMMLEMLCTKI
SMARCA2 act = activators of SMARCA2 function | MG213 cells, MMTV-luciferase reporter, dexamethasone, overnight | activation, % at 9.1 µM | 1% of 370,000 active | AID 652017; in the data active = activation above about 7.8%
Of the large screens only hits and unclear results are named; the others gave an inactive call; ! = a repeat was not active.

O=[N+]([O-])c1ccccc1N=Nc1c(O)[nH]c2ccc(F)cc12	none
O=C(O)c1cccc(N2C(=O)c3ccc4c5c(ccc(c35)C2=O)C(=O)N(c2cccc(C(=O)O)c2)C4=O)c1	none
COCCNC(=O)c1cn(C)c2ccc(S(=O)(=O)N(C)C3CCCCC3)cc2c1=O	DAX1 inh-2 6.5
C[C@H]1CN([C@@H](C)CO)C(=O)CCCn2nncc2CO[C@@H]1CN(C)C(=O)Cc1ccccc1	none
COc1cc(NC(=O)[C@@H]2CCCN2S(=O)(=O)c2cccc3cccnc23)cc(OC)c1OC	none
Cn1cc(CN2CCCC(CO)(Cc3ccccc3)C2)c2ccccc21 (centres undefined)	DAX1 inh-2 4.9
Cn1c(=O)[nH]c(=O)c2c1nc(NCc1ccco1)n2CCCc1ccccc1	DAX1 inh-2 4.5
COC(=O)[C@H](CCSC)NC(=O)Cn1cnc(C(=O)Nc2ccc(C)c(C)c2)n1	hcDAF-12 act 5.7, hgDAF-12 ag 11
Cc1ccc2c(c1)N(CC(=O)NCCCN1C(C)CCCC1C)C(=O)c1cccnc1O2 (centres undefined)	DAX1 inh-2 4.8
c1ccc2c(c1)OCc1cn[nH]c1-2	none
COc1ccc2oc(=O)c(C(=O)Nc3ccccc3C)cc2c1	hgDAF-12 ag 12
COc1ccc(NC(=O)Nc2cc(C)ccc2F)cc1OC	none
CCn1cc(/C=C(\NC(=O)c2ccccc2)C(=O)NCCCN2CCOCC2)c2ccccc21	none
CN(CC(=O)Nc1ccc(N2CCOCC2)cc1)C(=O)c1cccc(Cl)c1Cl	none
Clc1ccc(Nc2nnc(-c3ccc4c(c3)OCO4)o2)cc1	DAX1 inh-1 3.9 (no result: DAX1 inh-2)
OCCCn1c(C2CCCN2c2nc(-c3ccc(Cl)cc3)cs2)nc2cc(Cl)c(N3CCCCC3)cc21 (centres undefined)	DAX1 inh-2 5.3
O=C(OCc1ccccc1)[C@H](Cc1ccccc1)NC(=O)[C@@H]1CC=C[C@@H]2CCN(Cc3ccc(Cl)cc3)C(=O)[C@@H]21	none (no result: DAX1 inh-1, DAX1 inh-2, SMARCA2 act)
S=C(NCC1CCCO1)Nc1cccc(Cl)c1 (centres undefined)	none
COc1ccc(/C(C)=N/Nc2nc3ccccc3nc2C)cc1	hcDAF-12 act 5.8, ssDAF-12 act 1.1
COc1ccccc1-c1csc(C(O)c2cccc(Cl)c2)n1 (centres undefined)	none (no result: DAX1 inh-2)
Nc1c(C(=O)OCC(=O)NCc2ccccc2)[nH]c(=O)[nH]c1=O	DAX1 inh-2 7.9
Cc1ccc(NC(=O)c2cc(C)nc3ccccc23)cc1	none
CC(=O)Nc1nc2c(F)cccc2s1	none
CC(c1ccccc1)c1nnc(N)s1 (centres undefined)	DAX1 inh-2 4.7
O=C(NCCCN1CCOCC1)c1ccc(S(=O)(=O)Nc2ccccc2F)cc1	none
COc1cc(OC)cc(C(=O)NNC(=O)C(=O)Nc2cc(OC)c(Cl)cc2OC)c1	none
O=C(Nc1nccs1)c1ccc(N2C(=O)[C@@H]3[C@H](C2=O)[C@H]2C=C[C@@H]3C2)cc1	hgDAF-12 ag 12.1, DAX1 inh-2 4.5
C[C@H]1CN([C@@H](C)CO)C(=O)CCCn2nncc2CO[C@@H]1CN(C)Cc1ccccc1	none
O=C(Nc1cccc(C(=O)Nc2ccc(F)cc2F)c1)c1ccccc1	DAX1 inh-2 7.2
CCOc1cc(/C=N/N=C(N)N)ccc1OCc1ccc(Cl)cc1	none
COc1ccc(C2C(C(=O)N3CCN(c4ccccn4)CC3)CCC(=O)N2c2ccc(OC)cc2)cc1 (centres undefined)	none
COc1ccc(C(=O)CC(=O)c2ccccc2)cc1	hgDAF-12 ag 11 (no result: DAX1 inh-2)
COC(=O)c1ccc2nc(-c3cccc(Br)c3)c(Cc3ccsc3)n2c1	DAX1 inh-1 3.8 (no result: DAX1 inh-2)
Nc1c(C2=NCCO2)nnn1Cc1ccccc1	none
CCc1nnc(NC(=O)C=C(C)C)s1	none
COc1cccc(NC(=O)Nc2nc(-c3ccc(OC)c(OC)c3)cs2)c1	none
CC(C)(C)OC(=O)NCc1ccc(NC(=O)c2nc[nH]c2C(=O)Nc2cc(Br)ccc2F)cc1	ssDAF-12 act 1.1 (no result: DAX1 inh-2)
CCOCCCNC(=O)CCC(=O)NNc1nc2ccccc2c2nc(C)nn12	none
O=C(N/N=C/C1CC2CCC1C2)C1CC1 (centres undefined)	DAX1 inh-1 3.7
COc1ccc2[nH]c(-c3ccccc3)cc2c1	hcDAF-12 act 6.1, DAX1 inh-2 4.2
CSc1nnc2c(n1)c(C)nn2-c1ccc(C)cc1	ssDAF-12 act 1.3
C=C1CCN([C@H](C(=O)Nc2ccc(OC)cc2)C(C)C)S(=O)(=O)c2ccccc21	none
COc1ccc(C(=O)CC(=O)c2ccccc2O)cc1	hgDAF-12 ag 11.4
O=C1c2ccccc2C(=O)N1CCCCON1C(=O)c2ccccc2C1=O	none
CC(C)(C)Nc1nc(NCc2cccnc2)nc(N2CCOCC2)n1	DAX1 inh-2 5.9
CCCCCCCCCCCCNC[C@@H]1CSCCS(=O)(=O)N1	none (no result: DAX1 inh-2)
Cc1cnc(NCCc2ccccc2)s1	none
O=C(NNC(=S)Nc1ccccc1)c1cc(Br)ccc1Cl	hcDAF-12 act 6.1
O=C(Cc1noc2ccccc12)Nc1ccc(Cl)cc1	none
COc1ccc(NC(=O)N/C=C/c2ccccc2)cc1	hgDAF-12 ag 12
COc1cccc2c1OCC(C(=O)Nc1nccs1)=C2	hgDAF-12 ag 13
O=C(c1cc2ccccc2[nH]1)N1O[C@@H]2C=C[C@H]1C2	hcDAF-12 act 6.2
CCCCn1nnc(N(C(=O)c2cccs2)C(=O)c2cccs2)n1	DAX1 inh-2 5.7
O=C1N=C(N2CCOCC2)SC1=C1CCCCC1	DAX1 inh-2 6.8
CC(C)C(=O)N1CCN(c2ccc(NC(=O)c3cccs3)cc2)CC1	none
Cc1cc(C)n2c(SCC#N)nnc2n1	DAX1 inh-2 4.6
CCCC(C(=O)NCCC(C)C)N(Cc1ccc(OC)cc1)C(=O)c1snc(C(N)=O)c1N (centres undefined)	none
CCc1ccc(N(C)S(=O)(=O)c2ccc3[nH]cc(C(=O)NCCN4CCOCC4)c(=O)c3c2)cc1	none
CCCn1c(=O)c(C(=O)Nc2ccccc2)c(O)c2ccccc21	none
Cc1cc(NC(=O)C2CCN(S(=O)(=O)Cc3ccccc3)CC2)ccc1-n1cnnn1	none
O=C(CCc1ccccc1)Nc1ccc2ccccc2n1	hgDAF-12 ag 12
COC(=O)CCCC(=O)OC	DAX1 inh-2 4.3
CCc1cc(CNC(=O)CCc2nnc(CCCc3ccccc3)o2)on1	hgDAF-12 ag 13
CCOC(=O)c1c(C)[nH]c(C(=O)COC(=O)CCSc2ccccc2)c1C	hcDAF-12 act 6.3
CC(=O)Nc1cccc(OCC(=O)Nc2sccc2C(N)=O)c1	hgDAF-12 ag 12
CC(C)OCC(O)CN1CCN(CCN2C(=O)c3cccc4cccc(c34)C2=O)CC1 (centres undefined)	none
Cc1cc(N2C(=O)Cc3ccccc3C2=O)ccc1C(C)C	none
CC(=O)NNC(=O)c1[nH]c2ccc(Cl)cc2c1-c1ccccc1	DAX1 inh-2 5.0
COc1ccc(O)c(C2=Nc3ccccc3N=C(c3cccs3)C2)c1	none

Screening results from PubChem.
